Bioassay records from PubChem.
LmPK inh – qHTS Assay for Inhibitors of Leishmania Mexicana Pyruvate Kinase (LmPK) | Q27686 | purified LmPK, Kinase-Glo ATP luminescence, 1 h | Potency, µM (titrated, usually from 57.5 µM), inactives show at the highest dose activity change, negative = inhibition, actives largely listed as inhibitors | 0.37% of 290,000 active | AID 1721, 2009
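Purified LmPK (0.1 nM) with 0.5 mM PEP and 0.1 mM ADP in imidazole buffer pH 7.2 with MgCl2/KCl, 1 h at room temperature. ATP formed was read by luciferase luminescence and normalized to no-enzyme and uninhibited controls.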
TbPYK inhibitor – qHTS of Trypanosoma Brucei Inhibitors. pyruvate kinase (Trypanosoma brucei), Q57TT1. TbPYK enzyme, Kinase-Glo Plus ATP luminescence, 45 min. Potency, µM (titrated, usually from 76.8 µM), inactives show at the highest dose activity, negative = inhibition, hits mostly inhibitors. 0.12% of 410,000 active. AID 624173, 2012; further: nearly all actives have a fitted effect of over 50% in size
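Enzyme and substrate buffer are dispensed first and compound is pin-transferred. ADP at 130 uM final then starts the reaction, which runs 45 min at room temperature. Detection reagent is added for 10 min before luminescence is imaged.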
FBPA Giardia inh – qHTS Assay for Inhibitors of Fructose-1,6-bisphosphate Aldolase from Giardia Lamblia. 0.71% of 290,000 active. purified Giardia FBPA. Potency, µM (top dose mostly 59.6 µM), for the others: at the top dose activity, negative = inhibition, actives largely listed as inhibitors; further: nearly all actives have a fitted effect of over 55% in size
Target sequence (A8B2U2 whole entry, looked up): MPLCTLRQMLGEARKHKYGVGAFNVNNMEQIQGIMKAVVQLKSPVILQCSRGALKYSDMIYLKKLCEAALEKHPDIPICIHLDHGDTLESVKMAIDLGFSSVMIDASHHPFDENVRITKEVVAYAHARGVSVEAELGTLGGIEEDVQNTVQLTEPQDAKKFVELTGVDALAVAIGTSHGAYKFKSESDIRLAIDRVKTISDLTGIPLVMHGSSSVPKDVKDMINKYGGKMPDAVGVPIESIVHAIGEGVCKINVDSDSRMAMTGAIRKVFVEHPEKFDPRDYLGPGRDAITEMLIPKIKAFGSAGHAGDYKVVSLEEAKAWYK
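Giardia FBPA (40 nM reagent) was preincubated 10 min at RT with compound (up to 57.5 uM final), then substrate plus GAPDH/TPI/NAD/arsenate coupling system with diaphorase/resazurin was added; resorufin fluorescence (525/598 nm) was read after 20 min.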
RE007 growth inh – qHTS Assay for Inhibitors of the HIV-1 protein Vpr. 0.21% of 360,000 active. AID 651644, 2012. S. pombe RE007 Vpr strain, BacTiter-Glo ATP luminescence, 24 h. Potency, µM (titrated, usually from 92.2 µM), for inactives: at the highest dose activity change, negative = less growth, hits mostly inhibitors; active means well fitted falling curve with a large enough effect; inconclusive means small, poorly fitted or top-dose-only effect; inactive means no such curve, though single readings can be large or run the other way; further: nearly all actives have a fitted effect of over 50% in size
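Fission yeast strain RE007, carrying one chromosomally integrated HIV-1 vpr copy, was seeded at OD 0.01 in PMG+AL medium with 23 nL pinned compound. After 24 h at 30 °C and 99% humidity, viability was read by BacTiter-Glo luminescence.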
* marks the source's active call; other numbers are inactive results; u = inconclusive; x = no result given; ! = a repeat was not active; [ ] = dose if it differs, or a comment. Hits are enriched below; roughly 0.95% of the tested compounds scored in any of these assays. Unless noted, the call rests on the fitted dose curve; in most records, active means well fitted curve in the direction sought with a large enough effect; inconclusive means small, poorly fitted or top-dose-only effect, or another doubt; inactive means no such curve, though single readings can be large; an effect the other way counts as inactive or inconclusive. On the % scale 0 is the no-effect control and ±100 the full control effect; potency means the concentration at half of the fitted maximal effect.

SMILES	LmPK inh	TbPYK inhibitor	FBPA Giardia inh	RE007 growth inh
O=c1oc2cc(OCc3c(F)cccc3Cl)ccc2cc1-c1ccccn1	-1%	-3%	6%	2%
Cn1c(SCC(=O)N2CCCc3ccccc32)ncc(C(=O)Nc2ccccc2)c1=O	x	3%	x	x
Cc1ccc(CN2CC(N3CCC(c4ccccc4)CC3)CS2(=O)=O)cc1 (stereo unspecified)	x	-2%	x	-16%
COc1ccc(S(=O)(=O)Nc2ccc3c(c2)OCO3)cc1	4%	-19%	-5%	-19%
Cc1ccc(S(=O)(=O)NCC2(c3ccccc3)CCN(C)CC2)cc1	5%	1%	5%	2%
Cn1c(/N=C/c2cccs2)nc2ccccc21	14µM*	-14%	-2%	-3%
Nc1ccccc1C(=O)OCC(=O)c1ccc2c(c1)OCCO2	14µM*	-19%	14%	-15%
CC(C)c1ccc(S(=O)(=O)/N=C2/C=CC(=O)c3ccccc32)cc1	-15%	x	14µM*	x
COc1cc(C=O)c([N+](=O)[O-])cc1OC	x	x	5µM*	x
Cc1cc(C)cc(N2CC(c3nc(-c4ccccc4C)no3)CC2=O)c1 (stereo unspecified)	x	5%	x	x
COc1cc(OC)cc(C(=O)NC(=S)Nc2ccc(Cl)c(C(=O)O)c2)c1	-4%	3%	-18%	-3%
Cn1ccc(-c2ccccc2)n1	-11%	0%	3%	-8%
CSc1ccc(CN(C)CC(=O)Nc2c(F)cccc2F)cc1	1%	-7%	20µM*	-3%
COc1ccc(C(CNC(=O)CCNS(=O)(=O)c2ccc(Br)cc2)N2CCOCC2)cc1 (stereo unspecified)	x	1%	x	1%
Cc1cccc(/C(N)=N/OC(=O)c2ccc3c(c2)OCO3)c1	4.5µM*	u	-7%	35µM*
C=CCn1c(-c2cccc3ccccc23)n[nH]c1=S	8.9µM*	x	-2%	3%[3.69 µM]
O=S(=O)(Nc1c(S(=O)(=O)c2ccccc2)c2nc3ccccc3nc2n1C1CCCCC1)c1ccccc1	2%	0%	u	u
COc1ccc(S(=O)(=O)N2CCC(C(N)=O)(N3CCCCC3)CC2)cc1OC	0%	0%	1%	23%
O=C1c2ccccc2C(=O)N1SC1CCCCC1	32%	u	-1%	45µM*
CC12CN3CC(C)(CN(C1)C3c1c[nH]c3ccccc13)C2=O (stereo unspecified)	4%	-5%	0%	-3%
O=C(OCC(=O)N1CCC(c2ccccc2)=N1)c1ccc([N+](=O)[O-])s1	x	2%	x	16µM*
Cc1cc(N2CCOCC2)ccc1/C=C1/SC(=O)NC1=O	16µM*	u	10%	10%
CCCOCc1ccc(O)c2ncccc12	2%	3%	u	40µM*
N[C@@H](C(=O)N[C@@H]1C(=O)N2C(C(=O)O)=C(Cl)CS[C@H]12)c1ccccc1	4%	-9%	20µM*!	-1%
S=c1[nH]c(-c2ccccc2)cn1/N=C/c1cccnc1	3.5µM*	u	-11%	20%
SMILES	LmPK inh	TbPYK inhibitor	FBPA Giardia inh	RE007 growth inh
COc1cccc(C(=O)/C=C/Nc2cccc(O)c2)c1	14µM*	u	-10%	-12%
S=c1[nH]c(-c2ccccc2)cn1/N=C/c1ccc(Br)cc1	0%	-32%	4%	4%
Cc1cccc(-n2c(-c3csc(C)c3)n[nH]c2=S)c1	4.5µM*	u	4%	5%
Cn1ccc2c(-c3ccc(C(C)(C)C)cc3)cc3c(c21)C1CCC3C1 (stereo unspecified)	x	2%	x	7%
Cc1occc1C(=O)N/N=C/c1ccc(Br)s1	25µM*	-1%	-3%	u
COC1OC2COC(c3ccccc3)OC2C(=O)C1NC(=O)c1ccccc1 (stereo unspecified)	x	4%	x	-5%
COc1cccc(NC(=S)NC(=O)c2cncc(Br)c2)c1	x	3%	x	-10%
C=CCn1c(COc2cccc3cccnc23)nnc1SCC(=O)O	-9%	-10%	u	-15%
O=C1CN(C(=O)c2ccccc2F)C(c2ccccc2)c2cc(Cl)ccc2N1 (stereo unspecified)	2%	-7%	4%	-19%
Cc1c2cc(O)c(=O)cc-2oc2cc(O)c(O)cc12	u	-27%	7.1µM*	u
O=C(Nc1ccccc1)C(=O)Nc1cccnc1	14µM*	-16%	7%	-19%
O=[N+]([O-])c1ccc(S(=O)(=O)Nc2ccc(-c3ccccc3)cc2)cc1	x	-3%	x	35µM*
O=C(CS(=O)(=O)c1ccccc1)c1ccc2c(c1)OCCO2	13µM*	6%	1%	17%
Cn1c(=O)[nH]c(=O)c2c1[nH]c(=S)n2Cc1ccc(Cl)cc1	u	5.6µM*	u	x
COc1ccc(CN2CCSc3sccc3C2=O)cc1	-6%	4%	7%	-25%
O=C1/C(=C/c2cccs2)COc2ccccc21	14µM*	-28%	8%	u
COc1ccc(CN2CCN(Cc3ccc(C(F)(F)F)cc3)CC2)c(OC)c1	-4%	20%	u	-22%
C=CCN(CC=C)c1cnn(-c2nc3ccccc3[nH]2)c(=O)c1Cl	16µM*	-6%	-5%	-16%
O=C1NC(=O)C(=Cc2ccc(Sc3ccccc3)o2)C(=O)N1	u	40µM*	-19%	0%
Cc1cc(Cl)ccc1OCCCC(=O)NCCc1nnc2ccccn12	3%	-5%	1%	-17%
Cc1cc2nc(-c3cccnc3SCC(=O)NC3CC3)[nH]c2cc1C	14µM*	x	u	x
COc1cc(NC(=O)c2ccccc2)cc(OC)c1	-20%	-1%	0%	-16%
Cn1ccc2c(-c3cccc(C=O)c3)cc3c(c21)C1CCC3O1 (stereo unspecified)	x	-13%	x	-9%
COc1ccc2nc3oc(C(=O)Nc4ccc(OC)c(OC)c4)cc3cc2c1	22µM*	-26%	0%	-8%
CCOC(=O)CCc1c(C)nc(SCC(=O)O)c(C#N)c1C	26%	32µM*	1%	6%
SMILES	LmPK inh	TbPYK inhibitor	FBPA Giardia inh	RE007 growth inh
CC(C)N(C)Cc1nnnn1CC(=O)N(C)Cc1cccc(Cl)c1	0%	0%	-9%	-11%
Cc1ccccc1NS(=O)(=O)c1cc(C(=O)NCCSC2CCCCC2)ccc1C	-1%	-9%	-3%	11µM*
Cc1ccc(COc2ccc(Br)cc2/C=N/O)cc1	3%	-3%	3%	32µM*
COc1cc(CNc2ccc(O)cc2)cc(Br)c1OCc1ccccc1F	0%	u	16µM*	-12%
COc1ccc(CNC(=O)C2CC(C)=CCC2C(=O)O)cc1 (stereo unspecified)	4%	-6%	-8%	-3%
O=C(NC(CSC(=O)c1ccccc1)C(=O)O)OCc1ccccc1 (stereo unspecified)	x	1%	x	27%
N/C(=N\OC(=O)c1ccc(F)cc1)c1nonc1N	14µM*	u	2%	u
COC(=O)c1sccc1NC(=O)Nc1cccc(OC)c1	-17%	-22%	x	32µM*
